# Results from PubChem BioAssay AID1835 (Johns Hopkins Ion Channel Center, 2009).
# Screen size: about 2,400 compounds; about 750 (31%) were called active. The list shows a part of the results. A number with no mark means an inactive call.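 Rule for the calls: active = median signal gain over dofetilide-blocked control wells reaching their mean plus 3 SD, so readout 1 at least 0; inactive = the rest.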
# Target: Voltage-gated inwardly rectifying potassium channel KCNH2 (Homo sapiens) (UniProt Q12809)
# Sequence (Q12809 whole entry, looked up): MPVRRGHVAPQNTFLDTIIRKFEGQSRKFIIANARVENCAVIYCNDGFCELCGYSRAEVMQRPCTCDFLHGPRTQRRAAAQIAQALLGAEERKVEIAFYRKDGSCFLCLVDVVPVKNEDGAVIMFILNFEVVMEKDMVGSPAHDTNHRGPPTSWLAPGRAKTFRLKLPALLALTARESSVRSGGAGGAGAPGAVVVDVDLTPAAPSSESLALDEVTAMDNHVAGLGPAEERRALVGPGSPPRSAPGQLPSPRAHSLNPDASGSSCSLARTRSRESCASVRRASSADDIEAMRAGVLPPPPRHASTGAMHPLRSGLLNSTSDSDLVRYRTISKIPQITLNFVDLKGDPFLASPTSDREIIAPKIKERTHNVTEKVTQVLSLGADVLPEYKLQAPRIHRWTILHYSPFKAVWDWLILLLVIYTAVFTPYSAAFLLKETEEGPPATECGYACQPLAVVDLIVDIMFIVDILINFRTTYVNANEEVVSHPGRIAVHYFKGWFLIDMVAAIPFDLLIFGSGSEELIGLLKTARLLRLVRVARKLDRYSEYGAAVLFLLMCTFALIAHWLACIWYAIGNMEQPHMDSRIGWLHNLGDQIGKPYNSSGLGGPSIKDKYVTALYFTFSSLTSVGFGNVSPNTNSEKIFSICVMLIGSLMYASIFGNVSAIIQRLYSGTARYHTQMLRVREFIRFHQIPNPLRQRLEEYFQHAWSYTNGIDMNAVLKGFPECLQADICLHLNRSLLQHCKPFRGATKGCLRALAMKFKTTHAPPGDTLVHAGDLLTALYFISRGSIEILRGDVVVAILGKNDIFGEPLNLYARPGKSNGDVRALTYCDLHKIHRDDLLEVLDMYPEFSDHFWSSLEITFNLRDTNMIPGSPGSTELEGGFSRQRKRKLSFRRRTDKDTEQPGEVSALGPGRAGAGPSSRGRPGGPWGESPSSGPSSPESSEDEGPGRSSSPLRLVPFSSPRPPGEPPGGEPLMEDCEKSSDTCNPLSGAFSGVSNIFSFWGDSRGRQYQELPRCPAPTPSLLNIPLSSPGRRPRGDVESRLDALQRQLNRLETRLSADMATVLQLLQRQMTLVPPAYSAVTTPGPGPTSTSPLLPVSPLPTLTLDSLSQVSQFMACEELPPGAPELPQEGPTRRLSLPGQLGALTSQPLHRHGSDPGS
# Assay: modulators restoring hERG flux under dofetilide – cell-based, thallium flux, duplicate retest, dofetilide IC70, confirmation (AID 1835)
# Conditions: hERG cell line, FluxOR thallium flux, dofetilide-blocked; at 10 µM; active compounds read high
row,SMILES,"activity increase over dofetilide control, less the hit threshold"
1,CSCC[C@H](NC(=O)Nc1ccc(C)cc1C)C(=O)O,-8%
2,c1ccc(-c2n[nH]c(-c3ccccn3)n2)cc1,7% (active)
3,Cc1ccc(S(=O)(=O)N(C)C)cc1NC(=S)NC(C)CCCC(C)C (centres undefined),-30%
4,CCCOc1ccc(C(=O)NNC(=S)NC(=O)c2ccco2)cc1,-41%
5,CCOC(=O)c1c(SCC(=O)Nc2nc(C)cs2)nc(=O)[nH]c1C,-16%
6,CCOC(=O)c1sc(NC(=S)NC(=O)c2cccc(OC)c2)nc1C,7% (active)
7,CCCOc1ccc(C(=O)NNC(=S)NC(=O)c2ccccc2)cc1,-36%
8,O=C(Nn1c(O)c(C=C2N=c3ccccc3=N2)sc1=S)c1cccc(Cl)c1,33% (active)
9,Cc1ccc(Oc2ccc(OCC(=O)NC(CC(C)C)C(=O)O)cc2)cc1 (centres undefined),-20%
10,COc1cccc(C2C3=C(N=c4s/c(=C\c5ccc(OCC(=O)O)cc5)c(=O)n42)c2ccccc2CC3)c1 (centres undefined),-29%
11,Cc1ccc(C)c(NC(=S)c2nc3ccccc3s2)c1,-10%
12,CCOC(=O)c1ccc(NC(=O)Cn2nnc(-c3ccccc3)n2)cc1,-19%
13,O=C(Cn1c(=O)c2cccn2c2ccccc21)NCCc1ccc(Cl)cc1,-16%
14,COc1cc2c(cc1OC)CN(C(=O)c1ccc3nc[nH]c3c1)CC2,-2%
15,O=c1[nH]c(SCc2cccc(Cl)c2)nc2ccccc12,-14%
16,CCC(=O)c1cc2c(C)cc(=O)oc2c(C)c1O,-13%
17,COc1cc(/C=C2/C(=O)NN(c3ccccc3)C2=O)cc(Br)c1O,-25%
18,Cc1cc(C)c(-c2cc(NC(=O)COC(=O)c3ccc(NC(=O)CC#N)cc3)n(-c3ccccc3)n2)cc1C,-15%
19,O=c1c2ccccc2[nH]c(=S)n1CCc1ccccc1,20% (active)
20,Brc1ccc(-c2noc(CCc3ccccc3)n2)cc1,-20%
21,CCOc1ccccc1Nc1nc(-c2sc(C)nc2C)cs1,-9%
22,Fc1ccccc1NC(=S)N/N=C/c1ccccc1Br,-20%
23,CC12CCC(C/C1=N\N=C1\NC(=O)/C(=C\c3ccc(Cl)cc3)S1)C2(C)C (centres undefined),-3%
24,Cc1ccc(C(=O)NNC(=S)NC(=O)c2ccc(Cl)cc2)cc1,-23%
25,COc1ccc(C(=O)NNC(=O)C(=O)Nc2ccc(C)c(Cl)c2)cc1,86% (active)
26,O=S(=O)(Nc1nc(-c2sccc2Cl)cs1)c1cc(Cl)ccc1Cl,73% (active)

row,SMILES,"activity increase over dofetilide control, less the hit threshold"
1,CC1(C)CC2CC(C)(CN2C(=S)NC(=O)c2ccccc2Cl)C1 (centres undefined),28% (active)
2,O=C(Nc1nc2c(Br)cc(Br)cc2c(=O)s1)C1CCC1,1% (active)
3,Cc1ccc(C(C)C)cc1OCC(=O)Nc1ccc(N2CCCCC2)cc1,-11%
4,O=C(NC(=S)Nc1ccccc1)c1ccc(Br)o1,5% (active)
5,c1cnc2c(Oc3ncnc4sccc34)cccc2c1,-11%
6,S=c1[nH]nc(-c2n[nH]c3c2CCC3)n1/N=C/C=C/c1ccccc1,-27%
7,S=C(Nc1ccc(Cl)cc1)c1nc2ccccc2s1,46% (active)
8,Cc1c(Cl)cccc1NC(=S)N=Nc1c(O)n(CN2CCOCC2)c2ccccc12,18% (active)
9,CCCN(CC(=O)Nc1ccccc1C)C(=O)CCl,-13%
10,C[n+]1ccccc1/C=C/c1ccc(C#N)cc1,6% (active)
11,CCCC(=O)NC(=S)Nc1nc(-c2ccc(OC)cc2)cs1,-11%
12,Cc1cc(C)cc(NC(=O)CSc2nnc(CN3CCOCC3)n2C)c1,-13%
13,O=C(NCCOC(=O)c1ccc([N+](=O)[O-])cc1)c1cccnc1,-4%
14,CCc1ccc(OCC(=O)Nc2ncn[nH]2)cc1,-29%
15,Cc1cnc(NC(=O)CN2CCN(c3ccccc3F)CC2)s1,-5%
16,Cc1ccc(C(=O)Nc2nc(=O)n(C)s2)cc1,-1%
17,O=C(NC(=S)Nc1ccccc1Br)c1ccco1,-1%
18,CC(C)(C)C1(O)CC(C(F)(F)F)=NN1C(=O)Cc1ccc([N+](=O)[O-])cc1 (centres undefined),-19%
19,C/C(=N\O)C1CC(CC(=O)O)C1(C)C (centres undefined),-13%
20,COc1ccc(-c2c(C#N)c(SCC(=O)c3cc4ccccc4oc3=O)nc(C)c2C(=O)Nc2ccccc2)cc1,-13%
21,CCCOC(=O)CN1C(=O)c2ccc(C(=O)OCCC)cc2C1=O,-8%
22,O=c1c2cc(Cl)ccc2nc(-c2ccc(Cl)c(Cl)c2)n1O,124% (active)
23,CCCCn1nnc(NC(=O)Cc2ccc(Cl)cc2)n1,-3%
24,CC(C(=O)N1CCN(c2ccc([N+](=O)[O-])cc2)CC1)N1C(=O)C2CC=CCC2C1=O (centres undefined),-9%
25,Oc1ccc(Br)cc1-c1n[nH]c(=S)n1Cc1ccccc1,-17%
26,Cc1cccc(C(=O)NC(=S)NNC(=O)COc2c(C)cccc2C)c1,-12%

row,SMILES,"activity increase over dofetilide control, less the hit threshold"
1,Cc1ccc(-c2cc(-c3n[nH]c(=S)o3)c3ccccc3n2)cc1,37% (active)
2,N#C/C(=C\c1ccc(-c2ccccc2Cl)o1)C(=O)Nc1nc2ccccc2s1,-6%
3,Cc1cc(=O)[nH]c(N/N=C2/CCCC/C2=C\c2ccccc2)n1,-9%
4,Cc1ccc2nc(NC(=S)NC(=O)c3ccco3)sc2c1,50% (active)
5,COc1cc(Cl)c(C)cc1NC(=O)CSc1sc2c(O)cc(=O)[nH]c2c1C#N,1% (active)
6,Cc1ccc(/C=N/Nc2nc(C(C)(C)C)cs2)o1,-17%
7,C/C(CCC12CC3CC(CC(C3)C1)C2)=N\NC(N)=S,0%
8,Cc1ccc(C)c(Cn2c(O)c(N=NC(=S)Nc3ccccc3F)c3ccccc32)c1,-2%
9,COc1cccc(OCC(=O)NNC(=O)C(=O)Nc2cccc(C)c2)c1,50% (active)
10,O=C(NC(=S)Nc1nc(-c2cccc([N+](=O)[O-])c2)cs1)c1ccccc1Cl,-1%
11,CC1Cc2ccccc2N1C(=S)NC(=O)c1cccc(Br)c1 (centres undefined),77% (active)
12,CCc1c(C)sc(NC(=O)CN2CCN(C(=O)c3ccco3)CC2)c1C(=O)OC,1% (active)
13,CC1=NN(c2ccccc2)C(=O)/C1=C/c1ccc(-c2ccc(C)c(C(=O)O)c2)o1,-18%
14,CC1=NN(C(=O)c2cc(C)nn2C)C(O)(C(F)(F)F)C1 (centres undefined),-14%
15,Brc1ccc(Nc2nc(-c3cccnc3)cs2)cc1,-12%
16,COc1ccc(CCN2C(=O)CSC2=S)cc1OC,-16%
17,COC(=O)c1ccc(NN=Nc2ccc(C)cc2)cc1,-6%
18,CCOc1ccc(S(=O)(=O)Nc2nc3ccccc3nc2-n2ccc(=NC(=O)c3cccs3)cc2)cc1,-6%
19,S=c1nc(SCc2ccccc2)[nH]c2ccccc12,100% (active)
20,Nc1cccc2c1C(=O)N(CC(=O)NC13CC4CC(CC(C4)C1)C3)C2=O,-9%
21,O=C(CN1C(=O)S/C(=C\c2cccs2)C1=O)Nc1ccc(C(=O)O)c(O)c1,12% (active)
22,CN(C)c1ccc(N=Nc2ccc(C(=O)O)cc2)cc1,-4%
23,COC(=O)C1CN(C(=O)COc2ccc(C)c(C)c2)c2ccccc2O1 (centres undefined),-11%
24,Cn1c(=O)[nH]c(=O)c2c1nc(CN1CCN(c3ccccc3F)CC1)n2CCCc1ccccc1,-7%
25,N#Cc1c(-c2ccco2)c2c([nH]c1=S)CCCC2,-9%
26,COC(=O)c1c(NC(=O)C2CC=CCC2C(=O)O)sc(C)c1C (centres undefined),-13%

row,SMILES,"activity increase over dofetilide control, less the hit threshold"
1,S=c1[nH]c(-c2ccccc2)cs1,66% (active)
2,COc1ccc(-n2c(=S)[nH]c3ccccc3c2=S)cc1,-12%
3,CCOc1ccc2nc(N3C(=O)/C(=C/c4ccc(Cl)cc4)NC3=S)sc2c1,22% (active)
4,O=C(NC(=S)NC1CCCc2ccccc21)c1ccco1 (centres undefined),13% (active)
5,O=c1c(O)c(-c2cccs2)oc2ccc(Cl)cc12,92% (active)
6,O=C(N/N=C/c1ccccn1)c1cc(-c2ccc(Br)cc2)nc2ccccc12,-46%
7,O=C(NC(=S)Nc1nc2ccc(F)cc2s1)c1ccco1,65% (active)
8,CCOC(=O)C(=CNc1ccc(OC)cc1[N+](=O)[O-])C(=O)OCC,-10%
9,COc1cc2c(cc1OC)C(c1ccc([N+](=O)[O-])cc1)N(C(C)=O)CC2 (centres undefined),-36%
10,Cc1ccc2nsnc2c1S(=O)(=O)Nc1cccc2nsnc12,8% (active)
11,O=C(O)CCCN1C(=O)C2C3c4ccccc4C(c4ccccc43)[C@@H]2C1=O (some centres undefined),-15%
12,COc1ccc(CCNC(=O)Cn2c(=O)n(-c3ccc(F)cc3)c(=O)c3sccc32)cc1OC,-10%
13,COc1cc(/C=C2/OC(=O)c3cc([N+](=O)[O-])ccc32)cc(OC)c1OC,-10%
14,O=C(NC(=S)N1CCc2ccccc21)c1ccc(Br)o1,12% (active)
15,Cc1ccc(C(=O)COC(=O)C2CCC2)cc1,4% (active)
16,C=CCN(CC=C)C(=S)NC(=O)c1ccc(OC)c(Br)c1,48% (active)
17,O=C(NC(=S)Nc1cccnc1)c1cc2ccccc2o1,21% (active)
18,CCc1ccc(/C=N/NC(=O)c2nnn(-c3nonc3N)c2C(C)C)cc1,-22%
19,Cc1ccc(C(=O)c2ccccc2C(=O)O)c(O)c1,-6%
20,CNC(=O)c1[nH]cnc1C(=O)Nc1ccccn1,-18%
21,Cc1ccc(C)c(NC(=S)NC(=O)c2cncc(Br)c2)c1,6% (active)
22,COc1cc(C(=O)NCCNc2nc3cc(C)ccc3cc2C#N)cc(OC)c1OC,-2%
23,CC1CCN(C(=S)NC(=O)c2cccs2)CC1,10% (active)
24,COc1ccccc1-n1c(CCC(=O)O)ccc1-c1ccccc1,-12%
25,O=C(O)Cc1cc(I)c(Oc2ccc(O)c(I)c2)c(I)c1,18% (active)
26,c1ccc(SSc2ccccn2)nc1,-21%
